Here are results for twelve compounds from PubChem BioAssay (EPA / NIEHS).

Values joined by “and” are separate entries in the source; they are usually repeats but may differ in a detail not shown here. Equal entries are not always repeated. Some structures have more than one record in an assay (separate samples or runs), and their calls can disagree. Active and inactive are the calls of the source. The calls were made as follows: active = hit-call score of the fitted dose curve at least 0.9, where 1 is the maximum; inactive = score below 0.9.

Common to all, as to conditions: mRNA level, 48 h; actives raise or lower the signal
Read-out in experiment [1]: growth arrest and DNA damage 45 (GADD45A), GADD45A (gene 1647)
As to the kind of experiment: LTEA_HepaRG_GADD45A: Life Technologies and Expression Analysis (LTEA) Assay for growth arrest and DNA damage 45 (GADD45A) using HepaRG (AID 2283458). The essentials: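 Eight-point concentration-response in HepaRG cells: 48 h chemical exposure, 0.5% DMSO vehicle, top dose 100 uM. Normalized qRT-PCR mRNA readout with bidirectional fitting relative to DMSO.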

Read-out in experiment [2]: Forkhead box O3 (FOXO3), FOXO3 (gene 2309)
As to the kind of experiment: LTEA_HepaRG_FOXO3: Life Technologies and Expression Analysis (LTEA) Assay for Forkhead box O3 (FOXO3) using HepaRG (AID 2283459). The essentials: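 FOXO3 transcript measured by qRT-PCR (normalized to ACTB, GAPDH, POLR2A) after 48 h exposure of HepaRG cells in serum-free induction medium. Duplicates, eight half-log concentrations up to 100 uM, 0.5% DMSO; gain or loss fitted against DMSO.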

Read-out in experiment [3]: ABC Transporter (ABCB1), ABCB1 (gene 5243)
As to the kind of experiment: LTEA_HepaRG_ABCB1: Life Technologies and Expression Analysis (LTEA) Assay for ABC Transporter (ABCB1) using HepaRG (AID 2283460). The essentials: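 ABCB1 transcript level measured by TaqMan qRT-PCR against three housekeeping genes after 48 h chemical exposure of differentiated HepaRG cells. Top concentration 100 uM, half-log steps, eight points, 0.5% DMSO vehicle; bidirectional fit relative to DMSO.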

Read-out in experiment [4]: growth arrest and DNA damage 45 (GADD45B), GADD45B (gene 4616)
As to the kind of experiment: LTEA_HepaRG_GADD45B: Life Technologies and Expression Analysis (LTEA) Assay for growth arrest and DNA damage 45 (GADD45B) using HepaRG (AID 2283461). The essentials: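 Human HepaRG monolayers receive chemicals for 48 h at eight half-log concentrations, highest 100 uM, in 0.5% DMSO. Expression is measured by TaqMan qRT-PCR and normalized to ACTB, GAPDH and POLR2A.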

Read-out in experiment [5]: ABC Transporter (ABCC3), ABCC3 (gene 8714)
As to the kind of experiment: LTEA_HepaRG_ABCC3: Life Technologies and Expression Analysis (LTEA) Assay for ABC Transporter (ABCC3) using HepaRG (AID 2283462). The essentials: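 Transcriptional change of ABCC3 in HepaRG after 48 h treatment, determined by qRT-PCR normalized to endogenous controls. Concentrations spanned eight half-log steps to 100 uM in 0.5% DMSO.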

Read-out in experiment [6]: ABC Transporter (ABCB11), ABCB11 (gene 8647)
As to the kind of experiment: LTEA_HepaRG_ABCB11: Life Technologies and Expression Analysis (LTEA) Assay for ABC Transporter (ABCB11) using HepaRG (AID 2283463). The essentials: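 ABCB11 transcript levels quantified by TaqMan qRT-PCR against three housekeeping genes after 48 h chemical exposure of HepaRG cultures. Concentrations up to 100 uM in half-log steps, 0.5% DMSO vehicle; both induction and suppression scored.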

Read-out in experiment [7]: ABC Transporter (ABCC2), ABCC2 (gene 1244)
As to the kind of experiment: LTEA_HepaRG_ABCC2: Life Technologies and Expression Analysis (LTEA) Assay for ABC Transporter (ABCC2) using HepaRG (AID 2283464). The essentials: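 After plating and 48 h culture, HepaRG medium is replaced with serum-free induction medium and chemicals are added (8 concentrations, max 100 uM, 0.5% DMSO) for 48 h. Total RNA then undergoes qRT-PCR for ABCC2 with housekeeping normalization.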

Read-out in experiment [8]: Broad substrate specificity ATP-binding cassette transporter ABCG2 (Homo sapiens) (UniProt Q9UNQ0)
As to the kind of experiment: LTEA_HepaRG_ABCG2: Life Technologies and Expression Analysis (LTEA) Assay for ABC Transporter (ABCG2) using HepaRG (AID 2283465). The essentials:
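ABCG2 transcript was quantified by TaqMan qRT-PCR against three housekeeping genes in HepaRG cells. Cells were treated in duplicate for 48 h across an 8-point half-log series up to 100 uM, with 0.5% DMSO vehicle. Gain or loss versus DMSO was fit.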

Read-out in experiment [9]: ATP-citrate lyase (ACLY), ACLY (gene 47)
As to the kind of experiment: LTEA_HepaRG_ACLY: Life Technologies and Expression Analysis (LTEA) Assay for ATP-citrate lyase (ACLY) using HepaRG (AID 2283466). The essentials:
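ACLY mRNA quantified by qRT-PCR on Fluidigm arrays against three housekeeping genes, after 48 h chemical treatment of HepaRG cells (top concentration 100 uM, half-log steps, 0.5% DMSO vehicle). Up- or down-regulation fitted relative to DMSO.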

Read-out in experiment [10]: Peroxisomal acyl-coenzyme A oxidase 1 (ACOX1) gene, ACOX1 (gene 51)
As to the kind of experiment: LTEA_HepaRG_ACOX1: Life Technologies and Expression Analysis (LTEA) Assay for Peroxisomal acyl-coenzyme A oxidase 1 (ACOX1) gene using HepaRG (AID 2283467). The essentials:
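ACOX1 transcript levels were quantified by TaqMan qRT-PCR against three housekeeping genes after 48 h chemical exposure of differentiated human HepaRG cells. Exposure used eight half-log steps topping at 100 uM, 0.5% DMSO vehicle, in duplicate. Bidirectional curve fits were made relative to DMSO.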

Sequence of Broad substrate specificity ATP-binding cassette transporter ABCG2 (Homo sapiens) (Q9UNQ0 whole entry, looked up): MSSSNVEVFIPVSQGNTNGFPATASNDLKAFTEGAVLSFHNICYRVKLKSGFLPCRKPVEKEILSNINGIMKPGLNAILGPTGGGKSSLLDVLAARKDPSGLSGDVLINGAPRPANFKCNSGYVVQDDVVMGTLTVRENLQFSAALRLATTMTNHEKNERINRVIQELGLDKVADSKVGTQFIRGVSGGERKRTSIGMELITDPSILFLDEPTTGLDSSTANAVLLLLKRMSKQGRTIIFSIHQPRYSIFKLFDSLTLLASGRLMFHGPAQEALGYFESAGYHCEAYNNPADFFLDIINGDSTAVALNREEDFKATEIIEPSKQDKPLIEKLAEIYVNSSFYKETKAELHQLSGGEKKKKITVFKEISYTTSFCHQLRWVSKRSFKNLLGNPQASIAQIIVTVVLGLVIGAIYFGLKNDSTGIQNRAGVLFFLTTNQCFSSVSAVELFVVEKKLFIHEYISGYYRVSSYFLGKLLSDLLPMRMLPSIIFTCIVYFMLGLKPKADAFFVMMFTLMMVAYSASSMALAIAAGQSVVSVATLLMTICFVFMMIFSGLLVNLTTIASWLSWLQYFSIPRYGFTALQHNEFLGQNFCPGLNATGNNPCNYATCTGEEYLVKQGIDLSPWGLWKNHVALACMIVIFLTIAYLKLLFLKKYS

Regarding `CON(C)C(=O)Nc1ccc(Cl)c(Cl)c1`, the compound was called inactive in experiment [1], in [3], in experiment [4], in [5] and in experiment [9]. Moreover, the concentration at half-maximal activity (AC50) – broadly, the concentration at which the activity in the assay is half-maximal – was 13.4 µM (active) in experiment [2], 43.1 µM (active) in experiment [6], 85 µM (active) in experiment [7] and 78.2 µM (active) in [8].
In the case of `CC(C)(C)c1ccc(CSc2cnn(C(C)(C)C)c(=O)c2Cl)cc1`, the AC50 was 1.99 µM (active) in [1]; 1.49 µM (active) in [2]; 4.66 µM (active) in experiment [3]; 2.21 µM (active) in experiment [6]; 9.03 µM (active) in [7]; 1.72 µM (active) in [9]. Besides, the outcome in experiment [4] and in [5] was inactive.
`Oc1ccccc1-c1ccccc1`: the outcome in [1], in experiment [2], in experiment [3], in experiment [4], in experiment [5] and in [6] was inactive. Besides, the outcome in [7], in [8], in experiment [9] and in experiment [10] was inactive.
With `CCCN(CCC)c1c([N+](=O)[O-])cc(S(N)(=O)=O)cc1[N+](=O)[O-]`, the AC50 was 85.9 µM (active) in [1]; 93.9 µM (active) and 76.9 µM (active) in experiment [2]; 89.8 µM (active) and 84.8 µM (active) and 82.3 µM (active) in experiment [3]; 93.5 µM (active) and 93.2 µM (active) in experiment [4]; 93.6 µM (active) and 74.3 µM (active) and 90.4 µM (active) in experiment [5]; 82 µM (active) in experiment [6]. The AC50 is 92.1 µM (active) and 82.3 µM (active) and 84.7 µM (active) in experiment [7]; 94.3 µM (active) in [9]. Also, the compound was called inactive in experiment [1], in experiment [2], in experiment [4], in [6] and in [9].
As to `CCCCNC(=O)OCC#CI`, the call in [1], in experiment [2], in [3], in experiment [4], in experiment [5] and in experiment [9] was inactive. The AC50 in experiment [6] is 50 µM (active); in experiment [7], 50 µM (active); in experiment [8], 9.92 µM (active).
As to `CCOC(=O)CC(SP(=S)(OC)OC)C(=O)OCC` (centres undefined), the compound was called inactive in [1], in [2], in [3], in experiment [4], in [5] and in experiment [6]. The result in experiment [7], in [8] and in experiment [9] was inactive.
Regarding `C=CC1(C)OC(=O)N(c2cc(Cl)cc(Cl)c2)C1=O` (centres undefined), the outcome in experiment [1], in [2], in experiment [4], in experiment [5], in [7] and in experiment [9] was inactive. Also, the AC50 in experiment [3] was 9.71 µM (active); in experiment [6], 38.3 µM (active); in experiment [8] it was 11.1 µM (active).
As to `COC(=O)c1ccccc1C(=O)OC`, the compound was classed as inactive in [1], in [2], in experiment [3], in [4], in experiment [5] and in experiment [6]. Moreover, the compound was called inactive in experiment [7], in experiment [8] and in experiment [9].
Take `COP(=S)(OC)Oc1nc(Cl)c(Cl)cc1Cl`: the compound was called inactive in experiment [1], in [2], in [3], in experiment [4], in experiment [5] and in experiment [7]. Also, the compound was classed as inactive in [9]. The AC50 in experiment [6] is 86.7 µM (active).
As for `COP(N)(=O)SC` (centres undefined), the call in experiment [1], in [2], in experiment [3], in experiment [4], in [5] and in experiment [6] was inactive. Also, the compound was called inactive in experiment [7] and in [9].
As to `COC(=O)N(OC)c1ccccc1COc1ccn(-c2ccc(Cl)cc2)n1`, the AC50 in [1] was 60 µM (active); in experiment [3] it was 11.6 µM (active); in experiment [6] it was 38.4 µM (active). For the same compound, the result in [2], in [4], in experiment [5], in [7] and in experiment [9] was inactive.
`Cc1ccc(-c2c(Cl)nc(C#N)n2S(=O)(=O)N(C)C)cc1`: the AC50 in experiment [1] is 22.5 µM (active); in [2] it was 3.64 µM (active); in experiment [4], 8.98 µM (active); in [5], 7.3 µM (active); in [6], 36.4 µM (active); in experiment [7] it was 4.39 µM (active). Also, the AC50 in experiment [9] was 50 µM (active). In addition, the outcome in experiment [3] and in [8] was inactive.
